The text below walks through data of PubChem BioAssay (NCI).

Each structure is given as a SMILES string. The panel holds about 83,000 compounds, 20% with a hit somewhere; the sample as a whole holds those more often.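 Negative percent growth values reflect cell death: -40 means 40% of the cells present at the start died, and -100 means all died.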 Unmarked numbers belong to inactive results. Calls of active or inactive are those of the source. Rule for the calls: active = growth percent below 10; inactive = the rest.

What all share (experiment): NCI-60 one-dose screen, 48 h (100 = growth as untreated, 0 = no growth, -100 = all killed)
Common to all, as to details: 10 µM unless noted

In assay [1] the test system is SK-MEL-2 melanoma.
The subject of assay [2] is EKVX NSCLC.
Assay [3] has as its system UO-31 renal.
The test system of assay [4] is TK-10 renal.
Assay [5] relates to ACHN renal.
In assay [6] the test system is CAKI-1 renal.
In assay [7] the test system is CCRF-CEM leukemia.
The test system of assay [8] is MOLT-4 leukemia.
Assay [9] has as its system SR leukemia.
Assay [10] has as its system RPMI-8226 leukemia.
Assay [11] relates to OVCAR-8 ovarian.
The test system of assay [12] is OVCAR-5 ovarian.
Assay [13] relates to OVCAR-4 ovarian.
Assay [14] deals with SK-OV-3 ovarian.
Assay [15] has as its system IGROV1 ovarian.
Assay [16] deals with OVCAR-3 ovarian.
For assay [17], the system named is HS 578T breast.
Assay [18] deals with NCI/ADR-RES ovarian.
For assay [19], the system named is A498 renal.

As for `Nc1n[nH]c2cc(F)c([C@@H]3Nc4ccc5[nH]ncc5c4[C@H]4C5CCC(C5)[C@@H]34)cc12` (stereo partly drawn), the growth was 26.2% in assay [1]; 47.2% in assay [2]; 38.6% in assay [3]; 52.5% in assay [4]; 21.1% in assay [5]; 9.87% (active) in assay [6]. Also, the growth in [7] is 16.6%; in assay [8] it was 16.1%; in [9], 9.53% (active); in assay [10], 32.1%; in [11] it was 19.5%; in [12], 30.1%. For the same compound, the growth in assay [13] is 32.1%; in assay [14], 20.6%; in assay [15], 15%; in assay [16], 12.9%; in assay [17], -4.82% (active); in [18], -26.9% (active).
In the case of `O=C1c2c(O)cc(O)cc2-c2c(-c3ccc(O)cc3)oc3cc(O)cc1c23`, the growth in assay [1] is 72.3%; in [2] it was 62.2%; in [3], 12.7%; in assay [4], 63.4%; in [5], 9.27% (active); in assay [6], 33%. Besides, the growth in assay [19] is 62.5%; in [7] it was 6.03% (active); in [9], 0.6% (active); in [10], 41.8%; in [11], 46.6%; in [12], 111%. For the same compound, the growth was 61.5% in [13]; 52.2% in assay [15]; 44% in assay [16]; 32.1% in [17]; 90.4% in [18].
Take `CC(O)CN(CC(C)O)c1ccc2c(c1)Cc1cc([N+](=O)[O-])ccc1-2` (stereo not drawn): the growth in assay [1] was 95.9%; in assay [2], 74.8%; in [3] it was 63.2%; in assay [4], 97.3%; in [5] it was 93%; in assay [6], 84.6%. Besides, the growth was 106% in [7]; 69.8% in assay [8]; 62.5% in assay [9]; 104% in [10]; 118% in [11]; 86.2% in assay [12]. Further, the growth in assay [13] was 112%; in [14] it was 108%; in assay [16] it was 91.7%; in assay [17], 95.8%; in assay [18], 92.9%.
For the compound `CC(=O)O[C@H]1C(=O)[C@@]2(C)[C@H]([C@H](OC(=O)c3ccccc3)[C@]3(O)C[C@H](OC(=O)[C@H](OC(=O)CCC(=O)OC4CCC(S/N=C(N)/N=C(\N)N(C)C)CC4)[C@@H](NC(=O)c4ccccc4)c4ccccc4)C(C)=C1C3(C)C)[C@]1(OC(C)=O)CO[C@@H]1C[C@@H]2O` (stereo partly drawn), the growth is 12.8% in assay [1]; 37.3% in [2]; 47.3% in [3]; 48.9% in assay [4]; 39.7% in [5]; 25.5% in [6]. In addition, the growth was 26.7% in assay [19]; 17.5% in assay [7]; 22.5% in assay [8]; 11.3% in [9]; 14% in [10]; 21.8% in assay [11]. The growth in assay [13] is 40.3%; in assay [14] it was 28.4%; in assay [15] it was 43.1%; in assay [16], 10.2%; in assay [17], -9.33% (active); in assay [18], 44.5%.
As to `C=C1C(=O)O[C@H]2[C@H]1CC/C(C=Nc1ccc(C(F)(F)F)cc1N)=C\CC[C@@]1(C)O[C@@H]21`, the growth in [1] is -18.3% (active); in assay [2], 31.2%; in assay [3], 30.3%; in assay [4] it was 1.36% (active); in assay [5], -38% (active); in [6], 15.5%. Moreover, the growth in [19] is 46.8%; in [7], -5.78% (active); in [9] it was -2.49% (active); in [10], -17% (active); in assay [11] it was 3.29% (active); in [12], 31.5%. For the same compound, the growth in assay [13] was 23.3%; in [15] it was 27.7%; in assay [16], -11.1% (active); in assay [17] it was 7.74% (active); in assay [18], 23.4%.
With `O=C1/C(=C/c2ccccc2O)N=C2SCCCN12`, the growth in assay [1] is 95.6%; in [2] it was 81.8%; in assay [3], 84%; in [4], 109%; in [5], 98.4%; in assay [19], 85.7%. Also, the growth was 131% in [7]; 115% in assay [8]; 117% in assay [9]; 103% in [10]; 98.4% in assay [11]; 91.7% in assay [12]. In addition, the growth was 100% in assay [14]; 91.3% in [15]; 92.9% in assay [16]; 87.7% in assay [17]; 99.6% in assay [18].
As for `CCC(=O)c1ccc(Cl)s1`, the growth in assay [1] is 102%; in assay [2] it was 117%; in [3], 98%; in assay [4] it was 103%; in [5] it was 107%; in [6], 102%. The growth in assay [19] is 98.4%; in assay [7] it was 101%; in [8], 94%; in assay [10], 104%; in [11], 101%; in [12], 105%. Also, the growth in assay [13] is 109%; in assay [14] it was 114%; in assay [16], 112%; in assay [18] it was 104%.
On to `FC(F)(F)c1[nH]ncc1-c1nc2ccc3n[nH]c(C#Cc4cccnc4)c3c2c2c1CCCC2`, for which the growth was 65.8% in assay [1]; 30.1% in [2]; 19.8% in [3]; 46.4% in assay [4]; 22.6% in assay [5]; -7% (active) in assay [6]. Moreover, the growth in assay [7] was 25.2%; in assay [8] it was 14.9%; in assay [9] it was 14.2%; in assay [10] it was 47.7%; in assay [11], 45.5%; in assay [12] it was 67.3%. The growth is 17.8% in assay [15], 54.2% in assay [16], 13.8% in assay [17] and 72.1% in assay [18].
Take `COc1ccc(-c2nc3ccc(-c4nc5ccc(N6CCN(c7ccncc7)CC6)cc5[nH]4)cc3[nH]2)cc1OC`: the growth is -17% (active) in assay [1]; 69.2% in assay [2]; 97.5% in assay [3]; 101% in assay [4]; 91.9% in assay [5]; 57.5% in assay [6]. The growth in assay [19] was 61.4%; in assay [7] it was 21.1%; in assay [8] it was 18.1%; in assay [10], 53.5%; in assay [11], 34.6%; in assay [12], 87.2%. The growth in assay [13] was 26.5%; in [15] it was 65.2%; in assay [16], 4.61% (active); in assay [17] it was 44.1%; in [18], 96.9%.
